Laboratory results taken from PubChem BioAssay AID588342 (National Center for Advancing Translational Sciences (NCATS), 2011).
Among all 360,000 compounds or so, about 25,000 (6.9%) were called active. A call without a number means that no potency is given here. Roughly 9% stayed inconclusive and do not appear here. The sample holds actives, similar compounds and a random draw of the others, so the mix is not that of the screen. Calls come from the whole dose curve; as a rule, active = well fitted inhibition curve with a large enough effect; inconclusive = small, poorly fitted or top-dose-only effect; inactive = flat fitted curve, though single readings scatter.
Note: nearly all actives have a fitted effect of over 55% in size.
Potency is the fitted concentration of half-maximal effect.

The compounds below were run against Luciferin 4-monooxygenase (Photinus pyralis) (UniProt P08659) (assay: qHTS profiling assay for firefly luciferase inhibitor/activator using purifed enzyme and Km concentrations of substrates (counterscreen for miR-21 project)). Conditions: purified FLuc, luminescence inhibition; series mostly up to 57.5 µM.
Chain of Luciferin 4-monooxygenase (Photinus pyralis) (P08659 whole entry, looked up): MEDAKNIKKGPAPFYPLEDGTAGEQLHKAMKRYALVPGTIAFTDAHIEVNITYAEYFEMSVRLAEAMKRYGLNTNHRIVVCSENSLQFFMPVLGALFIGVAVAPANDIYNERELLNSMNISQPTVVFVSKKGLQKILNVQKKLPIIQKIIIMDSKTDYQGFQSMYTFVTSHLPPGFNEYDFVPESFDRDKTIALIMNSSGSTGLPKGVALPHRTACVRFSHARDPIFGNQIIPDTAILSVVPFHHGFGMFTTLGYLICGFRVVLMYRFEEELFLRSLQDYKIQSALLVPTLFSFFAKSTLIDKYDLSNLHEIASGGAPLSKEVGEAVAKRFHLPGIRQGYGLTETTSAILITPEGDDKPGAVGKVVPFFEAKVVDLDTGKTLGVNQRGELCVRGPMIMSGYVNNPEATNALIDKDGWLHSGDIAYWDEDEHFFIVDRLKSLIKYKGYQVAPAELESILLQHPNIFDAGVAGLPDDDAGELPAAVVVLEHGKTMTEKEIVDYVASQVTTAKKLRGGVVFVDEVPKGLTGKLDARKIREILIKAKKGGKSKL
Outline: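 Purified P. pyralis luciferase, 10 nM final, with Km-level 10 uM D-luciferin and 10 uM ATP in 50 mM Tris acetate pH 7.5, 10 mM Mg acetate, 0.01% Tween-20, 0.05% BSA; 6-point qHTS titration about 60 µM downward; luminescence read.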
For `COC(=O)CCc1sc(Nc2ccc(Br)cc2)nc1-c1ccc(OC)cc1`, the Potency was “inactive”.
For `CNS(=O)(=O)c1ccc(NC(=O)Nc2ccc3c(c2)OCO3)cc1`, the Potency was 6.01 µM (active).
With `O=C(CC1SC(=Nc2ccccc2)N(Cc2ccccn2)C1=O)Nc1cccc(Cl)c1` (stereo unspecified) the Potency was “inactive”.
In the case of `COCCCNC(=O)c1c(NC(=O)c2cc(=O)c3cc(C)c(C)cc3o2)sc2c1CCCC2`, the Potency is reported as “inactive”.
`CCOc1ccc(-c2ccc(SCC(=O)N3CCOCC3)nn2)cc1` was tested, and the Potency was 3.38 µM (active).
With `COc1ccc(-c2csc(Nc3ccc(O)cc3)n2)cc1` the Potency was 1.35 µM (active).
With `COc1ccccc1CSc1nc2ccccc2[nH]1` the Potency was 13.5 µM (active).
With `COc1ccc2nc(Nc3nc(-c4ccncc4)cs3)sc2c1` the Potency was 1.51 µM (active).
In the case of `CCCCOC(=O)/C(C#N)=C/c1ccc(-c2cccc(C(F)(F)F)c2)o1`, the Potency is reported as “inactive”.
For `O=C(CSc1nc(Nc2ccc(F)c(F)c2)c2ccccc2n1)c1ccc(Cl)cc1`, the Potency was “inactive”.
For `O=C(Nc1ccccc1)OCc1cn(-c2ccc(Cl)cc2)nn1`, the Potency was “inactive”.
For `COc1ccc(/C=C/C(=O)Nc2ccc(C34CC5CC(CC(O)(C5)C3)C4)cc2)cc1OC`, the Potency was 0.601 µM (active).
With `Cc1ccc(C(=O)NCCSc2c(C)[nH]c3ccccc23)cc1C` the Potency was “inactive”.
With `CC(=O)n1c(C=Nc2ccccc2)c(O)c2ccccc21` the Potency was 16.9 µM (active).
For `COc1ccc(OC)c(Nc2nc3ccccc3n3cnnc23)c1`, the Potency was “inactive”.
With `O=C(NCc1ccc(Cl)c(Cl)c1)c1cccnc1` the Potency was “inactive”.
For `O=C(CN1C(=O)S/C(=C\c2ccccc2Cl)C1=O)NC1C=CS(=O)(=O)C1` (stereo unspecified), the Potency was “inactive”.
In the case of `CCCc1ccc(OCC(O)CN2CCN(CCO)CC2)cc1` (stereo unspecified), the Potency is reported as “inactive”.
`CCn1cc(C(=O)NCc2ccccc2)c(=O)c2cc(S(=O)(=O)N3CCCCC3)ccc21` was tested, and the Potency was “inactive”.
For `O=C(Nc1ccc2oc(-c3ccc(O)c(Br)c3)nc2c1)c1cc2ccccc2o1`, the Potency was “inactive”.
For `CCOC(=O)C1(Cc2ccccc2C)CCCN(S(C)(=O)=O)C1` (stereo unspecified), the Potency was “inactive”.
`O=C(CCN1C(=O)c2ccncc2C1=O)Nc1ccc2c(c1)OCCO2` was tested, and the Potency was “inactive”.
With `O=C(CC(O)(C(F)(F)F)C(F)(F)F)Nc1ccc(Cl)c(Cl)c1` the Potency was “inactive”.
`COc1cccc(N(CC(=O)Nc2cccc(F)c2)S(C)(=O)=O)c1` was tested, and the Potency was “inactive”.
For `CC(=O)Nc1ccc(OC(=O)COc2ccc(Br)cc2)cc1`, the Potency was “inactive”.
In the case of `COC(=O)C(NC(C)=O)(Nc1nc2c(s1)CCCC2)C(F)(F)F` (stereo unspecified), the Potency is reported as “inactive”.
In the case of `O=C(NC(=S)Nc1cccc(-c2ccc(CO)o2)c1)c1cccs1`, the Potency is reported as 19 µM (active).
For `Cc1ccc(Cl)cc1NC(=O)c1ccccn1`, the Potency was 16.9 µM (active).
`COC(=O)c1sc(NC(=O)c2csc3c2CCCC3)nc1C` was tested, and the Potency was 2.39 µM (active).
For `CC(NC(=O)c1cc(Sc2ccc(F)cc2F)nc2ccccc12)c1ccccc1` (stereo unspecified), the Potency was “inactive”.
In the case of `Cc1csc(SCC(=O)N(c2ccccc2)C(C)C)n1`, the Potency is reported as “inactive”.
With `CNS(=O)(=O)c1ccc(N2CCCC2=O)c([N+](=O)[O-])c1` the Potency was “inactive”.
In the case of `Cn1nc(C(C)(C)C)c(NC(=O)c2sccc2Cl)c1C(C)(C)C`, the Potency is reported as “inactive”.
With `COc1ccc2c(CC(=O)OCC(=O)Nc3ccccc3[N+](=O)[O-])coc2c1` the Potency was “inactive”.
With `CCc1ccccc1NC(=O)c1cc(-c2ccc3c(c2)OCO3)on1` the Potency was “inactive”.
In the case of `Cc1ccc(C(=O)NC(=S)Nc2ccc(N3CCOCC3)cc2)cc1`, the Potency is reported as “inactive”.
`COc1ccc(/C(O)=C2/C(=O)C(=O)N(c3nc(C)c(C)s3)C2c2ccco2)cc1` (stereo unspecified) was tested, and the Potency was “inactive”.
In the case of `CCOC(=O)c1c(C)oc2ccc(N(C(=O)c3ccncc3)S(=O)(=O)c3ccc(CC)cc3)cc12`, the Potency is reported as “inactive”.
For `COC(=O)C1(C)NC(c2ccc(F)cc2)C2C(=O)N(c3ccccc3)C(=O)C21` (stereo unspecified), the Potency was “inactive”.
With `CC(=O)Nc1ccc(S(=O)(=O)NC(C)C(=O)OCCOc2ccc(F)cc2)cc1` (stereo unspecified) the Potency was “inactive”.
With `COc1cc(OC)c(NC(=O)c2cc(S(=O)(=O)N3CCCC3)cn2C)cc1Cl` the Potency was “inactive”.
In the case of `CC(=O)c1ccc(N2CCN(CC(O)c3ccccc3)CC2)cc1` (stereo unspecified), the Potency is reported as “inactive”.
`S=C(c1ccccc1)N1CCCC1` was tested, and the Potency was “inactive”.
For `COc1ccccc1CNC(=O)c1ccc(-n2c(C)cc3c2CCCC3)cc1`, the Potency was “inactive”.
In the case of `N#CC(=C1SC=CS1)c1nc(-c2ccccc2)cs1`, the Potency is reported as 7.57 µM (active).
In the case of `Cc1ccc2nc(COc3cccc(NC(=O)c4cccc(Cl)c4)c3)cc(=O)n2c1`, the Potency is reported as “inactive”.
In the case of `Cc1ccc(NC(=O)Nc2sc3nc4n(c(=O)c3c2C)CCC(C)CC4)c(Cl)c1` (stereo unspecified), the Potency is reported as “inactive”.
For `Cc1ccc2nc(COc3cccc(NC(=O)Nc4ccc(C)c(Cl)c4)c3)cc(=O)n2c1`, the Potency was “inactive”.
For `Cc1cc(=O)oc(C)c1C(=O)Nc1cnc2ccccc2c1`, the Potency was “inactive”.
With `CCC(Sc1nnc(-c2ccc(OC)cc2)c(-c2ccc(OC)cc2)n1)C(=O)NC1CCCCC1` (stereo unspecified) the Potency was “inactive”.
With `O=S(=O)(Cc1nnnn1-c1ccccc1)c1ccccc1` the Potency was “inactive”.
`Cc1ccccc1N/N=C/c1ccc(N2CCOCC2)cc1` was tested, and the Potency was 10.7 µM (active).
In the case of `CCCOc1ccc(C2c3c(-c4ccccc4O)n[nH]c3C(=O)N2Cc2cccnc2)cc1` (stereo unspecified), the Potency is reported as “inactive”.
With `N#Cc1c(NC(=O)CCCl)sc2c1CCCCC2` the Potency was “inactive”.
In the case of `O=C(NCc1ccccn1)c1cc2ccccc2oc1=O`, the Potency is reported as 13.5 µM (active).
For `O=C(Cc1ccc(Cl)cc1)NCC(c1cccs1)S(=O)(=O)c1ccc(Cl)cc1` (stereo unspecified), the Potency was “inactive”.
With `COCCCNC(NC(=O)c1ccc(OC)cc1)C(Cl)(Cl)Cl` (stereo unspecified) the Potency was “inactive”.
With `CC(C)(C)C(=O)Nc1ccc(-c2cn3cccnc3n2)cc1` the Potency was 7.57 µM (active).
With `CC1=NN(c2ccc(Cl)c(C(=O)O)c2)C(=O)/C1=C/c1ccc(-c2ccccc2[N+](=O)[O-])o1` the Potency was 4.78 µM (active).
With `COc1ccc(-c2noc(CCC(=O)N(C)c3ccccc3C)n2)cc1` the Potency was “inactive”.
For `Cc1ccc(N2C(=O)C3N=NN(CC(=O)N4N=C(c5cccc6ccccc56)CC4c4ccccc4)C3C2=O)cc1` (stereo unspecified), the Potency was “inactive”.
In the case of `Cc1cccc(C(=O)Nc2nnc(S(=O)(=O)N3CCCCCC3)s2)c1`, the Potency is reported as 26.9 µM (active).
In the case of `COc1ccc(Br)cc1C1CC(=O)Nc2c1c(C)nn2-c1nc(C)cc(C)n1` (stereo unspecified), the Potency is reported as “inactive”.
For `Cc1nn(CC(=O)Nc2ccc3c(c2)nc(CN2CCCCC2)n3C)c(=O)c2ccccc12`, the Potency was “inactive”.
`CC1CCN(S(=O)(=O)c2ccc3c(c2)N(CC(=O)NCCc2ccccc2)C(=O)CO3)CC1` was tested, and the Potency was “inactive”.
With `Cc1ccc2ncc(C(=O)Nc3ccc(OC(F)(F)F)cc3)c(=O)n2c1` the Potency was “inactive”.
In the case of `Cc1noc(NS(=O)(=O)c2ccc(NC(=O)c3oc4ccc(F)cc4c3C)cc2)c1C`, the Potency is reported as 15.1 µM (active).
In the case of `O=C(Nc1cccc([N+](=O)[O-])c1)N1CCc2ccccc2C1`, the Potency is reported as 21.3 µM (active).
In the case of `CCc1sc(C(=O)N2CCN(CC(=O)Nc3cccc(F)c3)CC2)cc1C`, the Potency is reported as 13.5 µM (active).
For `Cc1ccc(NC(=O)NC(C)c2c(-n3cccc3)sc(C)c2C)c(C)c1` (stereo unspecified), the Potency was “inactive”.
For `Cc1cccc(-c2nc(SCc3ccc(Br)cc3)n3[nH]c(=O)cc3n2)c1`, the Potency was “inactive”.
With `CCC(C)(C)NC(=O)CN(Cc1cccs1)C(=O)CNS(=O)(=O)c1ccc(F)cc1` the Potency was “inactive”.
For `CC(=O)OCc1cc2cc(C)ccc2[nH]c1=O`, the Potency was “inactive”.
With `O=C(COC(=O)c1cc(S(=O)(=O)N2CCOCC2)ccc1Cl)NCCc1ccccc1` the Potency was “inactive”.
With `CCOC(=O)C1=C(N)N2C(=O)C(C)SC2=C(C(=O)OCC)C1c1cc(OC)c(OC)c(OC)c1` (stereo unspecified) the Potency was “inactive”.
For `Cc1ccc(-n2c(SCC(=O)Nc3ccc4c(c3)OCO4)nnc2-c2ccoc2C)cc1`, the Potency was “inactive”.
For `Cc1nonc1C1CCCN1C(=O)c1cc(COc2cccc(C(F)(F)F)c2)on1` (stereo unspecified), the Potency was “inactive”.
With `Fc1ccc2nc(N3CCCCC3)sc2c1` the Potency was 4.78 µM (active).
For `CN1CCN(S(=O)(=O)c2ccc(N3CCN(c4ccccc4O)CC3)c([N+](=O)[O-])c2)CC1`, the Potency was “inactive”.
With `C/C(Cc1ccccc1)=N\NC(=O)CNC(=O)c1ccc2c(c1)OCCO2` the Potency was “inactive”.
For `CC1=C(c2ccc(F)cc2)S(=O)(=O)N=C1N1CCC(C(=O)NCCc2ccccc2C)CC1`, the Potency was “inactive”.
For `COc1ccccc1C(=O)NCC(=O)NCCSc1ccc(Br)cc1`, the Potency was “inactive”.
For `O=C(Cn1cc(/C=N/NC(=O)c2cccc(C(F)(F)F)c2)c2ccccc21)Nc1ccc(F)cc1`, the Potency was “inactive”.
With `Cc1ccc2[nH]c(=O)c(CC(=O)O)c(-c3ccccc3)c2c1` the Potency was “inactive”.
For `CCN(CC)S(=O)(=O)c1ccc(NC(=O)CN(c2cccc(F)c2)S(C)(=O)=O)cc1`, the Potency was “inactive”.
`CCOCCOC(=O)C1=C(C)NC(=O)NC1c1ccc2c(c1)OCO2` (stereo unspecified) was tested, and the Potency was “inactive”.
In the case of `COc1cc(/C=N/NC(=O)c2cccnc2)ccc1OC(=O)c1cccc(Br)c1`, the Potency is reported as “inactive”.
`CCc1ccc(NC(=O)N2CCc3ccccc3C2)cc1` was tested, and the Potency was 12 µM (active).
`CCCCNC(=O)Cn1nc(C)c(S(=O)(=O)N2CCOCC2)c1C` was tested, and the Potency was “inactive”.
`Cc1ccn2c(=O)c(NC(=O)c3cccc4ccccc34)c(C)nc2c1` was tested, and the Potency was “inactive”.
`O=C(Nc1ccccc1Cl)N1CCC(CN2CCCC2)CC1` was tested, and the Potency was “inactive”.
For `Cc1nc2ccc(S(=O)(=O)N(C)CC(=O)NC(C)c3ccccc3)cc2s1` (stereo unspecified), the Potency was “inactive”.
For `CC(NC(=O)COC(=O)c1cc(=O)[nH]c2ccccc12)c1ccccc1` (stereo unspecified), the Potency was “inactive”.
For `COc1ccc(-n2cnnc2SCC(=O)Nc2cccc([N+](=O)[O-])c2)cc1`, the Potency was “inactive”.
In the case of `Cc1ccc(F)cc1NC(=O)CCSc1nc(-c2ccco2)cc(C(F)(F)F)n1`, the Potency is reported as “inactive”.
With `Cc1cccc(C)c1NC(=O)CNC(=O)C1CCCC1` the Potency was “inactive”.
With `O=C(Nc1ccn(Cc2ccccc2)n1)c1n[nH]c([N+](=O)[O-])c1Cl` the Potency was 0.849 µM (active).
In the case of `Cc1ccc(NC(=O)C(=O)NCc2ccc(/C=N/NC(=O)c3c(C)nc4cc(C)ccn34)o2)cc1`, the Potency is reported as 2.13 µM (active).
For `Cc1ccc(C)c(N2CCN(C(=O)Cc3c(C(=O)O)c(C)cn3C)CC2)c1`, the Potency was “inactive”.
`COc1cc2nc(SCC(=O)Nc3ccccc3F)n3nc(-c4ccccc4)nc3c2cc1OC` was tested, and the Potency was “inactive”.
In the case of `COc1cc(OC)cc(-c2c(-c3cccs3)c3cc(-c4ccc(OC)cc4F)ccc3n2C)c1`, the Potency is reported as “inactive”.
